Bioassay records (PubChem)
ELG1 repair inh = qHTS screen for small molecules that inhibit ELG1-dependent DNA repair in human embryonic kidney (HEK293T) cells expressing luciferase-tagged ELG1 | Potency, µM (doses to about 46.1 µM), for inactives: at the top dose activity change, negative = inhibition, hits mostly inhibitors | HEK293T ELG1-luciferase reporter, luminescence, 16 h; DNA damage induced by 5-fluorouridine | 2.3% of 330,000 active; also: % is scaled to controls: 0 for no effect and ±100 for the full control effect; nearly all actives have a fitted effect of over 55% in size
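Reporter activity after DNA damage by 5-fluorouridine is monitored. Compound-treated cells incubate 16 hr at 37 °C, then ONE-Glo is added for 30 min before luminescence reading.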
SMN2 splice enh = qHTS Assay for Enhancers of SMN2 Splice Variant Expression; HEK293 SMN2-luciferase splicing reporter, luminescence, 30-36 h; Potency, µM (highest dose often 46.1 µM), inactives show at the top dose activity change, positive = activation, actives largely listed as activators; 2.8% of 210,000 active; also: % of control where 0% means no effect; nearly all actives have a fitted effect of over 55% in size
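HEK293 cells carry an SMN2 […]–luciferase reporter in which exon 7 inclusion puts luciferase in frame. Cells were plated 10-12 h before compound addition, then incubated 30-36 h at 37C. ONE-Glo luminescence was read; sodium butyrate at 4.5 mM final served as control.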
ELG1 genotoxic = qHTS screen for small molecules that induce genotoxicity in human embryonic kidney (HEK293T) cells expressing luciferase-tagged ELG1. HEK293T ELG1-luciferase reporter, luminescence, 16 h. Potency, µM (doses to about 46 µM), without a hit: at the highest dose activity change, positive = activation, most hits filed as activators. 1.3% of 330,000 active; also: % of control where 0% means no effect; nearly all actives have a fitted effect of over 60% in size
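Quantitative HTS format in 1536-well plates. HEK293T ELG1-luciferase reporter cells receive test compound and are incubated 16 hr at 37 °C, 5% CO2; ONE-Glo added, 30 min room temperature, then luminescence read.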
NPC1 promoter act = qHTS Assay for NPC1 Promoter Activators; 2.4% of 320,000 active; Huh7 NPC1 promoter luciferase reporter, 24 h; AID 485313, 2010; Potency, µM (highest dose often 9.22 µM), without a hit: at the highest dose activation, hits mostly activators; also: % of control where 0% means no effect; nearly all actives have a fitted effect of over 60% in size
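Luminescence read-out of NPC1 promoter-driven luciferase in stably transfected Huh7 cells; compounds delivered in DMSO and left 24 h at 37C, 5% CO2, qHTS titration format.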
FLuc modulator = qHTS profiling assay for firefly luciferase inhibitor/activator using purifed enzyme and Km concentrations of substrates (counterscreen for miR-21 project); purified FLuc, Km substrates, luminescence inhibition; 6.9% of 360,000 active; Potency, µM (titrated, usually from 57.5 µM), inactives show at the highest dose activity change, negative = inhibition, usual class: inhibitors;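 also: plate controls were vehicle for no effect and reference inhibitor for full effect; nearly all actives have a fitted effect of over 55% in size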
Target sequence (P08659 whole entry, looked up): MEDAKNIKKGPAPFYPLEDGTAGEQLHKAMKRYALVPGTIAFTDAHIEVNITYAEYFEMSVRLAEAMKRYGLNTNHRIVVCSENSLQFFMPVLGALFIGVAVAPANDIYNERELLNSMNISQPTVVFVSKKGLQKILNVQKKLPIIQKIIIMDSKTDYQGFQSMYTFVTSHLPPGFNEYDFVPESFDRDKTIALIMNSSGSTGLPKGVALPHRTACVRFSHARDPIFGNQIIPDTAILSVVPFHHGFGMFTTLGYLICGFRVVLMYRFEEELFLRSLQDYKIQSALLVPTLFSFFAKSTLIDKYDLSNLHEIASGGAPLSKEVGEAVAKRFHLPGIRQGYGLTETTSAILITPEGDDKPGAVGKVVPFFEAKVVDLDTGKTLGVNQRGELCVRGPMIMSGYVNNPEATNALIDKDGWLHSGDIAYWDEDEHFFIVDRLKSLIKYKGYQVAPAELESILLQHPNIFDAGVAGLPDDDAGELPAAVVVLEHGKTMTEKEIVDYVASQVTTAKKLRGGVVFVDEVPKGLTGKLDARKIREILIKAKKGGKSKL
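Purified P. pyralis luciferase, 10 nM final, with Km-level 10 uM D-luciferin and 10 uM ATP in 50 mM Tris acetate pH 7.5, 10 mM Mg acetate, 0.01% Tween-20, 0.05% BSA; 6-point qHTS titration about 60 µM downward; luminescence read.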
Rab9 prom act = qHTS Assay for Rab9 Promoter Activators. AID 485297, 2010. Potency, µM (series often up to 9.22 µM), inactives show top-dose activation, negative = inhibition, most hits filed as activators. Huh7 Rab9 promoter-luciferase reporter, luminescence, 24 h. 2.8% of 320,000 active; also: % of control where 0% means no effect; nearly all actives have a fitted effect of over 60% in size
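Huh7 reporter line, Rab9 promoter upstream of luciferase. Compound exposure 24 h at 37 °C in reduced-serum medium with 10% FBS. Read-out: luminescence.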
The depositor's hits bear a star; ? = inconclusive; / = not tested or not shown; [ ] = remark or other dose. Only some compounds are listed: those with a hit (about 9.3% of all), similar ones and a draw of the others. Calls follow the shape of the dose curve; as a rule, active = well fitted curve in the direction sought with a large enough effect; inconclusive = small, poorly fitted or top-dose-only effect, or another doubt; inactive = no such curve, though single readings can be large; an effect the other way counts as inactive or inconclusive. Potency is read from the fitted curve at half-maximal effect.

SMILES	ELG1 repair inh	SMN2 splice enh	ELG1 genotoxic	NPC1 promoter act	FLuc modulator	Rab9 prom act
CCOC(=O)NN1C(=O)c2ccccc2NC1c1cccnc1 (stereo not given)	0.7%	-32.0%	19.8%	-2.8%	-1.2%	-3.9%
O=C(Nc1cccc(S(=O)(=O)N2CCCCC2)c1)c1cc2ccccc2o1	?	/	-9.3%	0.4%	8.49µM*	13.3%
O=C(CSc1ccccn1)Nc1ccc2c(c1)CCC2	?	/	?	17.3%	12µM*	?
CC(C)n1nnnc1SCC(=O)Nc1ccc2c(c1)OCCO2	?	/	?	3.16µM*	16.9µM*	?
CCOc1ccc(CN(C)C(C)C(=O)Nc2ccc([N+](=O)[O-])cc2Cl)cc1OC (stereo not given)	14.6µM*	-25.9%	-0.5%	0.0%	2.3%	-3.8%
COc1ccc(N2C(=O)CC(N3CCN(S(=O)(=O)c4ccc(Cl)cc4)CC3)C2=O)cc1 (stereo not given)	7.0%	2.1%	-0.8%	-4.7%	-1.1%	2.5%
Cc1ccc(NC(=O)COc2ccc(Br)cc2C)cc1	?	-1.8%	?	18.2%	9.53µM*	28.8%
CCCCCCSc1ccc(-c2nc3ccc(C)cn3c2NC2CCCCC2)cc1	4.4%	/	-2.4%	-1.6%	5.0%	-3.7%
CC(C)(C)OC(=O)N/N=C\C=C\c1ccc2c(c1)OCO2	?	-14.9%[1.84 µM]	?	3.98µM*	7.57µM*	1.58µM*
CC(=O)c1ccc(NC(=O)CN2C(=O)CCc3ccccc32)cc1	/	/	/	/	6.01µM*	/
O=S(=O)(Nc1cc(Cl)ccc1-n1cncn1)c1cc(Br)ccc1Br	23.1µM*	/	-9.2%	-4.7%	/	-16.6%
CCCOc1ccccc1NC(=O)Nc1ccccc1Cl	?	-6.4%	-5.6%	3.55µM*	-0.1%	2.82µM*
COc1ccc(NC(=O)Nc2ccccc2SC)c(OC)c1	5.1%	4.5%	10.0%	6.2%	-4.0%	-1.6%
COCCNC(=O)C1CCN(Cc2cccc(OCc3ccccc3)c2)CC1	-22.4%	/	-1.7%	-3.7%	-1.8%	2.9%
Cc1ccn(S(=O)(=O)c2ccc(C(C)(C)C)cc2)n1	/	-22.4%	/	/	-4.5%	/
COc1ccc(-c2nc(C)c(CCNC(=O)c3ccc(F)c(F)c3)s2)cc1	/	/	/	/	21.3µM*	/
O=C(c1ccc2c(=O)n(Cc3ccc4c(c3)OCO4)c(=O)[nH]c2c1)N1CCN(c2ccccc2)CC1	0.3%	/	7.4%	0.9%	6.0%	0.9%
CC(C)(C)c1ccc(C(=O)Nc2ccc(C(=O)N3CCCC3)cc2)cc1	-6.7%	/	-13.5%	0.9%	?	-1.5%
CN(c1ccc(C(=O)NCCSC(C)(C)C)cc1)S(C)(=O)=O	?	11.2µM*	10.3µM*	?	19µM*	?
COc1ccc2nc(/C=N/NC(=O)[C@H](C)NC(=O)OC(C)(C)C)ccc2c1	?	?	?	11.6%	5.36µM*	16.8%
Cc1cc(=O)oc2cc(OCC3CC(c4ccc(Cl)cc4)=NO3)ccc12 (stereo not given)	?	5.4%	3.9%	-1.6%	?	-7.0%
COc1ccc(-c2csc(-c3c(N)c(C(=O)c4ccccc4)n4ccccc34)n2)cc1OC	/	6.0%	/	/	-4.6%	/
COc1ccccc1Nc1cc(C(=O)NCc2cccs2)c2ccccc2n1	/	-42.2%	/	/	9.53µM*	/
O=C(NC1(C(F)(F)F)C(=O)Nc2c1c(=O)[nH]c(=O)n2-c1ccc(F)cc1)c1ccccc1 (stereo not given)	/	0.1%	/	/	3.2%	/
O=C(NCc1ccccc1)c1ccc2c(=O)n(CC3CCCO3)c(=S)[nH]c2c1 (stereo not given)	-22.7%	-6.6%	-0.3%	1.3%	2.9%	-1.8%
